Test results from PubChem BioAssay (EPA / NIEHS).
Records with an inconclusive call do not appear. The source made the active and inactive calls. How the source made its calls, unless noted: active means hit-call score of the fitted dose curve at least 0.9, where 1 is the maximum; inactive means score below 0.9.

Tests used:
[1] = CCTE_Shafer_MEA_dev_firing_rate_mean: CCTE's Neural Network Formation Assay for Mean Firing Rate, Shafer Lab (AID 2284031)
Procedure, shortened: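 Primary rat cortical neurons on 48-well MEA plates, exposed from plating day 0 with dosing renewed on DIV 5 and 9. Mean well firing rate over active electrodes, recorded days 5, 7, 9, 12, summarised as trapezoidal AUC.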

[2] = CCTE_Shafer_MEA_dev_per_burst_spike_percent: CCTE's Neural Network Formation Assay for Percent of Spikes in a Burst, Shafer Lab (AID 2284032)
Procedure, shortened: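 Rat primary cortical neurons on 16-electrode MEA wells, dosed from plating day 0 for 12 days with renewal on DIV 5 and 9; spikes-in-bursts percentage averaged over bursting electrodes, collapsed as AUC across days 5, 7, 9, 12; loss direction versus DMSO.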

[3] = CCTE_Shafer_MEA_dev_active_electrodes_number: CCTE's Neural Network Formation Assay for Number of Active Electrodes, Shafer Lab (AID 2284040; active means hit-call score of the fitted dose curve at least 0.9, where 1 is the maximum)
Procedure, shortened: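 Primary rat cortical neurons on 16-electrode MEA wells, exposed from day 0 through day 12 with compound renewed at DIV 5 and 9 feeds. Active electrodes (mean firing ≥5 spikes/min) counted at DIV 5, 7, 9, 12; trapezoidal AUC across days, loss-of-signal versus DMSO.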

[4] = CCTE_Shafer_MEA_dev_burst_rate: CCTE's Neural Network Formation Assay for Burst Rate, Shafer Lab (AID 2284042)
Procedure, shortened: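 Primary rat cortical neurons on PEI-coated 48-well MEA plates (laminin added with cells at plating) (16 electrodes/well), exposed from plating to day 12, dosing renewed at DIV 5 and 9. Burst rate averaged over active electrodes, recorded DIV 5, 7, 9, 12, summarized as AUC; loss versus DMSO.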

[5] = CCTE_Shafer_MEA_dev_bursting_electrodes_number: CCTE's Neural Network Formation Assay for Number of Bursting Electrodes, Shafer Lab (AID 2284043; active means hit-call score of the fitted dose curve at least 0.9, where 1 is the maximum)
Procedure, shortened: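 Primary rat cortical neurons plated on 16-electrode MEA wells, exposed from day 0 with compound renewed at DIV 5 and 9. Electrodes bursting ≥1 burst per 2 min counted on days 5, 7, 9 and 12; trapezoidal AUC across days, fitted for loss versus DMSO.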

[6] = CCTE_Shafer_MEA_dev_per_burst_interspike_interval: CCTE's Neural Network Formation Assay for Burst Interspike Interval, Shafer Lab (AID 2284044);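 further: mean spike spacing inside bursts as AUC over recordings on days 5 7 9 12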
Procedure, shortened: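 Spontaneous activity of maturing rat cortical networks is recorded on DIV 5, 7, 9 and 12 under chronic compound exposure beginning at plating. Endpoint: burst interspike interval well-mean, collapsed into trapezoidal AUC and fitted in the negative direction relative to DMSO.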

[7] = CCTE_Shafer_MEA_dev_burst_duration_mean: CCTE's Neural Network Formation Assay for Mean Burst Duration, Shafer Lab (AID 2284045)
Procedure, shortened: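 Primary rat cortical neurons on 48-well 16-electrode MEA plates, exposed from day 0 with renewal at DIV 5 and 9; spontaneous activity recorded on days 5, 7, 9, 12. Well-mean burst duration across bursting electrodes, collapsed as trapezoidal AUC; DMSO baseline.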

[8] = CCTE_Shafer_MEA_dev_interburst_interval_mean: CCTE's Neural Network Formation Assay for Mean Interburst Interval, Shafer Lab (AID 2284046);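 further: well-mean interburst interval of bursting electrodes as AUC over four recording days; curve fitted for decrease in interburst interval relative to DMSO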
Procedure, shortened: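 Recordings on days 5, 7, 9 and 12 give well-mean interburst interval across actively bursting electrodes, summarized as area under the curve. Cultures: rat cortical neurons, continuous exposure from day 0, compound renewed at feeds; decrease analyzed versus DMSO.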

[9] = CCTE_Shafer_MEA_dev_inter_network_spike_interval_mean: CCTE's Neural Network Formation Assay for Mean Inter-network Spike Interval, Shafer Lab (AID 2284047)
Procedure, shortened: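 Primary rat cortical neurons on 16-electrode MEA wells, exposed from plating day 0 through DIV 12, compound renewed at DIV 5 and 9 media changes. Mean interval between network-spike peaks recorded DIV 5, 7, 9, 12; collapsed as trapezoidal AUC, fitted downward versus DMSO.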

[10] = CCTE_Shafer_MEA_dev_network_spike_number: CCTE's Neural Network Formation Assay for Number of Network Spikes, Shafer Lab (AID 2284048)
Procedure, shortened: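 Primary rat cortical neurons on PEI/laminin 48-well MEA plates, dosed from plating day 0 for 12 days, renewed at DIV 5 and 9. Network spike counts recorded DIV 5, 7, 9, 12, collapsed as trapezoidal AUC; DMSO baseline.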

[11] = CCTE_Shafer_MEA_dev_network_spike_peak: CCTE's Neural Network Formation Assay for Mean Number of Electrodes in Network Spike, Shafer Lab (AID 2284049)
Procedure, shortened: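 Network-spike peak electrode count from recordings on days 5, 7, 9 and 12 was combined as trapezoidal area under the curve. Rat cortical cultures were treated continuously from plating, with compound renewed at each feed (DIV 5, 9); fits versus DMSO.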

[12] = CCTE_Shafer_MEA_dev_spike_duration_mean: CCTE's Neural Network Formation Assay for Mean Spike Duration, Shafer Lab (AID 2284051);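 further: mean network spike duration pooled as area under curve over DIV 5 to 12 recordings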
Procedure, shortened: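 Primary rat cortical neurons on 16-electrode MEA wells (PEI-coated, laminin in plating drop), exposed from plating through DIV 12 with compound renewed at DIV 5 and 9. Mean network-spike duration recorded DIV 5, 7, 9, 12; trapezoidal AUC across days, DMSO baseline.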

[13] = CCTE_Shafer_MEA_dev_per_network_spike_spike_number_mean: CCTE's Neural Network Formation Assay for Mean Number of Spikes in a Network Spike, Shafer Lab (AID 2284053)
Procedure, shortened: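 Primary rat cortical neurons on 48-well, 16-electrode MEA plates were exposed from plating to DIV 12, with dosing renewed on DIV 5 and 9. Spikes per network spike (0.05 s peak window) were recorded on DIV 5, 7, 9 and 12 and collapsed as trapezoidal AUC versus DMSO.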

[14] = CCTE_Shafer_MEA_dev_per_network_spike_spike_percent: CCTE's Neural Network Formation Assay for Percent of Spikes in a Network Spike, Shafer Lab (AID 2284054)
Procedure, shortened: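 Rat primary cortical neurons were grown on 48-well MEA plates (16 electrodes/well), exposed from plating day 0 through day 12, with treatment renewed on DIV 5 and 9. Percent of spikes within 0.05 s network-spike peaks was measured, summarised as AUC across days 5, 7, 9, 12.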

[15] = CCTE_Shafer_MEA_dev_LDH: CCTE's Lactate Dehydrogenase Assay for Cytotoxicity in the Neural Network Formation Assay, Shafer Lab (AID 2284068; active means hit-call score of the fitted dose curve at least 0.9, where 1 is the maximum;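 further: exposure for twelve days from plating with re-dosing on DIV 5 and 9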)
Procedure, shortened: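 Primary rat cortical neurons were plated on PEI/laminin MEA plates and exposed from day 0 for twelve days, with compound renewed at DIV 5 and 9. Cytotoxicity was determined by spectrophotometric LDH assay relative to DMSO.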

[16] = CCTE_Shafer_MEA_dev_mutual_information_norm: CCTE's Neural Network Formation Assay for Mutual Information Normalization, Shafer Lab (AID 2284091)
Procedure, shortened: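 Primary rat cortical neurons on PEI-coated 48-well MEA plates, 1.5 x 10^5 cells/well, exposed from day 0 through day 12 with re-dosing at DIV 5 and 9. Mutual information between electrodes recorded days 5, 7, 9, 12; trapezoidal AUC, loss-of-signal fit versus DMSO.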

[17] = UKN2_HCS_IMR90_neural_migration: University of Konstanz (UKN) Leist Lab Neural Crest Cell Migration Assay in human induced IMR90 Pluripotent Stem Cells (UKN2) (AID 2284204); conditions: actives raise or lower the signal
Procedure, shortened: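 iPSC-derived IMR90 neural crest cells seeded around stoppers on PLO/laminin/fibronectin; migration started in N2-S medium with EGF/FGF, compounds added after 24 h for 24 h. Migration into cell-free area imaged after calcein-AM/Hoechst staining; bidirectional fit versus DMSO.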

[18] = IUF_NPC1b_proliferation_BrdU_72hr: Leibniz Research Institute for Environmental Medicine (IUF) 72-hour Neural Progenitor Cell Bromodeoxyuridine (BrdU) Proliferation Assay (NPC1b) (AID 2284207)
Procedure, shortened: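 BrdU luminescence ELISA quantified DNA synthesis over the last 16 h of a 72 h exposure, fitted against DMSO. Primary hNPC spheres from gestational week 16-19 cortex grown with EGF/FGF at 37C, pH 7.2-7.6.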

[19] = IUF_NPC1a_proliferation_area_72hr: Leibniz Research Institute for Environmental Medicine (IUF) 72-hour Neural Progenitor Cell Proliferation Area Assay (NPC1a) (AID 2284208)
Procedure, shortened: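 Measured in 3D suspension: each well held one primary hNPC sphere grown with EGF and FGF at pH 7.2-7.6. Compound stayed on for 72 h, then area was imaged; spheres lacking growth factors defined reduced proliferation.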

[20] = IUF_NPC1_viability_72hr: Viability Assessment at 72 hours in the Leibniz Research Institute for Environmental Medicine (IUF) Neural Progenitor Cell Proliferation Assay (NPC1) (AID 2284209)
Procedure, shortened: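 Single spheres (0.25-0.35 mm) of human fetal cortex-derived neural progenitor cells were grown in proliferation medium with EGF and FGF at 37C and 5% CO2. They were exposed for 72 h without renewal, and viability was read by alamar blue resorufin fluorescence.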

[21] = CCTE_Mundy_HCI_Cortical_Synap_Neur_Matur_NeuriteSpotCountPerNeuriteLength: CCTE's Synaptogenesis and Neurite Maturation Assay in rat cortical cells for Neurite Spot Count per Neurite Length, Mundy Lab (AID 2284210)
Procedure, shortened: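 Rat primary cortical cultures, AraC added at DIV 5 to suppress glia; chemical exposure from DIV 7 to DIV 12. Fixed cells stained for MAP2 and synaptophysin plus Hoechst; synaptophysin puncta per neurite length quantified by high-content imaging, relative to DMSO.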

[22] = CCTE_Mundy_HCI_Cortical_Synap_Neur_Matur_BPCount: CCTE's Synaptogenesis and Neurite Maturation Assay in rat cortical cells for Branch Point Count, Mundy Lab (AID 2284211)
Procedure, shortened: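 Rat primary cortical cultures, AraC added DIV 5; chemicals dosed DIV 7 through DIV 12. Fixed cells stained for MAP2, synaptophysin and Hoechst; neurite branch points counted by automated high-content imaging, fitted relative to DMSO.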

Measured: AC50

C[C@@H]1CC[C@@H](C(C)(C)O)[C@H](O)C1
active: [18] 8.23 µM
inactive: [1] | [2] | [3] | [4] | [5] | [6] | [7] | [8] | [9] | [10] | [11] | [12] | [13] | [14] | [15] | [16] | [17] | [19] | [20] | [21] | [22]
